The subject of assay [1] is HT29 RNF43 G659fs (RNF43 659mut, CRISPR-edited). The experiment in a line: cell viability activity relative to DMSO (negative = inhibition); higher = more viable cells (less growth inhibition). To be noted: 5 µM; 96 h. The procedure:
(§1)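 Broad Repurposing Library primary screen at a single dose of 5 uM. HT29 sg-Ctrl and HT29 RNF43 G659fs CRISPR-edited isogenic cells were seeded at 2500 cells/well in 384-well plates in duplicate and treated for 96 h. Viability was read by CellTiter-Glo and reported as % activity relative to DMSO, with MG132 as the positive control (negative = growth inhibition).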

Assay [2] concerns HT29 sg-Ctrl (RNF43 wildtype). The description is as above. To be noted: 5 µM; 96 h. The procedure:
as §1

The structures appear in SMILES notation. Several values for one entry are separate records, joined by “and”; a condition that tells them apart may be missing. Identical values can stand only once.

In the case of `COC(=O)c1ccc2c(C(=Nc3ccc(N(C)C(=O)CN4CCN(C)CC4)cc3)c3ccccc3)c(O)[nH]c2c1`, the cell viability activity is -73.8% in assay [1] and -34.2% in assay [2].
For `CCOc1cc(C(=O)N2CCC(N3CCN(C)CC3)CC2)ccc1Nc1ncc2c(n1)N(C1CCCC1)c1ccccc1C(=O)N2C` the same measures were -64.4% and -65.5%.
Turning to `O=C(NOC[C@H](O)CO)c1ccc(F)c(F)c1Nc1ccc(I)cc1F`, the cell viability activity in assay [1] was -81.1%; in assay [2], -85%.
The like results for `Cn1cc(-c2[nH]c3cc(NC(=O)[C@H](N)C4CCCCC4)cc4c3c2C=NNC4=O)cn1` were, in that order, -54.9% and -79.1%.
The like results for `COc1ccc2[nH]c(C(=O)c3ccccc3)cc2c1` were, in that order, -61.7% and -55.7%.
For `CC1(C)CC(=O)c2c(C(F)(F)F)nn(-c3ccc(C(N)=O)c(N[C@H]4CC[C@H](O)CC4)c3)c2C1` the same measures were -86.4% and -78.4%.
As to `O=c1cc(N2CCOCC2)oc2c(-c3cccc4c3sc3ccccc34)cccc12`, the cell viability activity in assay [1] is -57.6%; in assay [2], -57.1%.
For `COc1ccc2[nH]c3c(-c4cccc5ccccc45)nccc3c2c1` the same measures were -69.1% and -60.2%.
The like results for `Cc1ccc(C(=O)Nc2ccc(CN3CCN(C)CC3)c(C(F)(F)F)c2)cc1C#Cc1cnc2cccnn12` were, in that order, -86.7% and -78.4%.
Turning to `CNCCCOc1cc(F)c(-c2c(Cl)nc3ncnn3c2N[C@@H](C)C(F)(F)F)c(F)c1`, the cell viability activity is -72.6% in assay [1] and -62.1% in assay [2].
On to `COC(=O)[C@H]1[C@H]2C[C@@H]3c4[nH]c5cc(OC)ccc5c4CCN3C[C@H]2C[C@@H](OC(=O)c2cc(OC)c(OC)c(OC)c2)[C@@H]1OC`, for which the results for the cell viability activity in assay [1] and in assay [2] were -26.1% and -40.7%, respectively.
For `CC(C)CC(=O)Nc1n[nH]c2c1CN(C(=O)C1CCN(C)CC1)C2(C)C` the same measures were -60.4% and -61.4%.
As for `Clc1cc(Cl)c(OCC#CI)cc1Cl`, the cell viability activity is -35.5% in assay [1] and -23.2% in assay [2].
In the case of `CO[C@@H](C(=O)N1Cc2[nH]nc(NC(=O)c3ccc(N4CCN(C)CC4)cc3)c2C1)c1ccccc1`, the values for the cell viability activity in assay [1] and in assay [2] were -62% and -55.5%, respectively.
The like results for `O=C(CCCCCCC(=O)Nc1ccccc1)NO` were, in that order, -85.7% and -84.4%.
For `CC(=O)c1c(C)c2cnc(Nc3ccc(N4CCNCC4)cn3)nc2n(C2CCCC2)c1=O` the same measures were -37.2% and -48.4%.
The like results for `CCN(CC)C(=S)SSC(=S)N(CC)CC` were, in that order, -79.2% and -43.6%.
Regarding `C[C@@H]1CC[C@@]2(NC1)O[C@H]1C[C@H]3[C@@H]4CC=C5C[C@@H](O[C@@H]6O[C@H](CO)[C@@H](O[C@@H]7O[C@@H](C)[C@H](O)[C@@H](O)[C@H]7O)[C@H](O)[C@H]6O[C@@H]6O[C@@H](C)[C@H](O)[C@@H](O)[C@H]6O)CC[C@]5(C)[C@H]4CC[C@]3(C)[C@H]1[C@@H]2C`, the cell viability activity in assay [1] was -94%; in assay [2], -86.6%.
For `Cc1cccc(-c2[nH]c(C(C)(C)C)nc2-c2ccc3c(c2)OCO3)n1` the same measures were -79.2% and -50.7%.
For `CC(C)(C#N)c1ccc(N2C(=O)OCc3cnc4ccc(-c5cnc6ccccc6c5)cc4c32)cc1` the same measures were -30.7% and -20%.
For `O=C(/C=C\n1cnc(-c2cc(C(F)(F)F)cc(C(F)(F)F)c2)n1)N1CC(F)(F)C1` the same measures were -72.2% and -68%.
Take `Cc1nc(C#Cc2ccnc(Cl)c2)c(C)n1-c1ccc(OC(F)(F)F)cc1`: the cell viability activity was -25.5% in assay [1] and -18.5% in assay [2].
As for `NC(=S)N/N=C/c1ncccc1N`, the values for the cell viability activity in assay [1] and in assay [2] were -58.9% and -69.1%, respectively.
The like results for `CC(C)(C)c1[nH]cnc1/C=c1\[nH]c(=O)/c(=C/c2ccccc2)[nH]c1=O` were, in that order, -55.7% and -54%.
Turning to `CCc1c2c(nc3ccc(O)cc13)-c1cc3c(c(=O)n1C2)COC(=O)[C@]3(O)CC`, the cell viability activity in assay [1] is -84%; in assay [2] it was -63.3%.
For `Clc1ccc2c(c1)CCc1cccnc1C2=C1CCNCC1` the same measures were -39.8% and -28.4%.
The like results for `CC(C)n1nc(-c2ccc3oc(N)nc3c2)c2c(N)ncnc21` were, in that order, -74.9% and -52.5%.
For `CCOC(=O)CCNc1cc(N2CCc3ccccc3CC2)nc(-c2ccccn2)n1` the same measures were -82.7% and -27.5%.
As to `N#Cc1ccc(Cn2cncc2CN2CCN(c3cccc(Cl)c3)C(=O)C2)cc1`, the values for the cell viability activity in assay [1] and in assay [2] were -45.7% and -43.4%, respectively.
For `CCCCCCCCCCCCCCC[C@@H](O)[C@@H](N)CO` the same measures were -36.8% and -43.8%.
In the case of `COc1c(C)cnc(Cn2cc(C#CCC(C)(C)O)c3c(Cl)nc(N)nc32)c1C`, the cell viability activity in assay [1] is -42.7%; in assay [2] it was -88.4%.
For `C[C@H]1[C@H](OC(=O)CCC(=O)O)O[C@@H]2O[C@@]3(C)CC[C@H]4[C@H](C)CC[C@@H]1[C@@]24OO3`, the cell viability activity was -42.8% and -37.2% in assay [1]; -35.1% and -16.8% in assay [2].
Turning to `Cc1noc2c1-c1ccccc1C(c1ccc(Cl)cc1)=N[C@H]2CC(N)=O`, the cell viability activity in assay [1] is -53.9%; in assay [2], -57.7%.
For `CCNC(=O)c1noc(-c2cc(C(C)C)c(O)cc2O)c1-c1ccc(CN2CCOCC2)cc1` the same measures were -86.6% and -86%.
The like results for `CN(Cc1cnc2nc(N)nc(N)c2n1)c1ccc(C(=O)N[C@@H](CCC(=O)O)C(=O)O)cc1` were, in that order, -67.9% and -66%.
For `COc1cc([C@@H]2c3cc4c(cc3[C@@H](O[C@@H]3O[C@@H]5CO[C@@H](C)O[C@H]5[C@H](O)[C@H]3O)[C@H]3COC(=O)[C@H]23)OCO4)cc(OC)c1OP(=O)(O)O` the same measures were -25.3% and -24.7%.
As to `COc1ccc(-c2ccc3c(N4CCOC[C@@H]4C)nc(N4CCOC[C@@H]4C)nc3n2)cc1CO`, the values for the cell viability activity in assay [1] and in assay [2] were -71.9% and -55.9%, respectively.
